# Assays:
# Experiment in all cases: SPOT peptide array binding signal intensity (averaged, normalized) (arbitrary units (background-subtracted, floor 0; scale differs between SH3 domains)); higher = stronger binding of the SH3 domain to the peptide
# AgAbp1 = biological target: AgAbp1
# Procedure, shortened: (§1)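 Four yeast species supplied the SH3 domains, which were expressed as GST fusions in E. coli BL21(DE3) and purified on glutathione Sepharose. Incubation with cellulose membranes carrying synthetic 15-mer peptides, cysteines exchanged for serines, ran overnight at 4°C at 10 μg/ml in TBS-based blocking buffer. Binding signal is reported as normalized, background-subtracted spot intensity averaged over replicates, in arbitrary units not shared between domains.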
# AgBbc1 = biological target: AgBbc1
# Procedure, shortened: as §1
# AgBem1-D1 = biological target: AgBem1-D1
# Procedure, shortened: as §1
# AgBzz1-D1 = biological target: AgBzz1-D1
# Procedure, shortened: as §1
# AgBzz1-D2 = biological target: AgBzz1-D2
# Procedure, shortened: as §1
# AgCyk3 = biological target: AgCyk3
# Procedure, shortened: as §1
# AgFus1 = biological target: AgFus1
# Procedure, shortened: as §1
# AgHof1 = biological target: AgHof1
# Procedure, shortened: as §1
# AgHse1 = biological target: AgHse1
# Procedure, shortened: as §1
# AgLsb1 = biological target: AgLsb1
# Procedure, shortened: as §1
# AgLsb4 = biological target: AgLsb4
# Procedure, shortened: as §1
# AgMyo5 = biological target: AgMyo5
# Procedure, shortened: as §1
# AgNbp2 = biological target: AgNbp2
# Procedure, shortened: as §1
# AgRvs167 = biological target: AgRvs167
# Procedure, shortened: as §1
# AgSho1 = biological target: AgSho1
# Procedure, shortened: as §1
# AgSla1-D1-D2 = biological target: AgSla1-D1-D2
# Procedure, shortened: as §1
# AgSla1-D3 = biological target: AgSla1-D3
# Procedure, shortened: as §1
# CaAbp1-D1 = biological target: CaAbp1-D1
# Procedure, shortened: as §1
# CaAbp1-D2 = biological target: CaAbp1-D2
# Procedure, shortened: as §1
# CaBbc1 = biological target: CaBbc1
# Procedure, shortened: as §1
# CaBem1-D1 = biological target: CaBem1-D1
# Procedure, shortened: as §1
# CaBzz1-D1 = biological target: CaBzz1-D1
# Procedure, shortened: as §1
# CaBzz1-D2 = biological target: CaBzz1-D2
# Procedure, shortened: as §1
# CaCyk3 = biological target: CaCyk3
# Procedure, shortened: as §1
# CaFus1 = biological target: CaFus1
# Procedure, shortened: as §1
# CaHof1 = biological target: CaHof1
# Procedure, shortened: as §1
# CaHse1 = biological target: CaHse1
# Procedure, shortened: as §1
# CaLsb1 = biological target: CaLsb1
# Procedure, shortened: as §1
# CaLsb4 = biological target: CaLsb4
# Procedure, shortened: as §1
# CaMyo5 = biological target: CaMyo5
# Procedure, shortened: as §1
# CaNbp2 = biological target: CaNbp2
# Procedure, shortened: as §1
# CaRvs167 = biological target: CaRvs167
# Procedure, shortened: as §1
# CaRvs167-3 = biological target: CaRvs167-3
# Procedure, shortened: as §1
# CaSho1 = biological target: CaSho1
# Procedure, shortened: as §1
# CaSla1-D1-D2 = biological target: CaSla1-D1-D2
# Procedure, shortened: as §1
# CaSla1-D3 = biological target: CaSla1-D3
# Procedure, shortened: as §1
# ScAbp1 = biological target: ScAbp1
# Procedure, shortened: as §1
# ScBbc1 = biological target: ScBbc1
# Procedure, shortened: as §1
# ScBem1-D1 = biological target: ScBem1-D1
# Procedure, shortened: as §1
# ScBzz1-D1 = biological target: ScBzz1-D1
# Procedure, shortened: as §1
# ScBzz1-D2 = biological target: ScBzz1-D2
# Procedure, shortened: as §1
# ScCyk3 = biological target: ScCyk3
# Procedure, shortened: as §1
# ScFus1 = biological target: ScFus1
# Procedure, shortened: as §1
# ScHof1 = biological target: ScHof1
# Procedure, shortened: as §1
# ScHse1 = biological target: ScHse1
# Procedure, shortened: as §1
# ScLsb1 = biological target: ScLsb1
# Procedure, shortened: as §1
# ScLsb2 = biological target: ScLsb2
# Procedure, shortened: as §1
# ScLsb3 = biological target: ScLsb3
# Procedure, shortened: as §1
# ScLsb4 = biological target: ScLsb4
# Procedure, shortened: as §1
# ScMyo3 = biological target: ScMyo3
# Procedure, shortened: as §1
# ScMyo5 = biological target: ScMyo5
# Procedure, shortened: as §1
# ScNbp2 = biological target: ScNbp2
# Procedure, shortened: as §1
# ScPex13 = biological target: ScPex13
# Procedure, shortened: as §1
# ScRvs167 = biological target: ScRvs167
# Procedure, shortened: as §1
# ScSho1 = biological target: ScSho1
# Procedure, shortened: as §1
# ScSla1-D1-D2 = biological target: ScSla1-D1-D2
# Procedure, shortened: as §1
# ScSla1-D3 = biological target: ScSla1-D3
# Procedure, shortened: as §1
# SpAbp1-D1 = biological target: SpAbp1-D1
# Procedure, shortened: as §1
# SpBbc1 = biological target: SpBbc1
# Procedure, shortened: as §1
# SpBzz1-D1 = biological target: SpBzz1-D1
# Procedure, shortened: as §1
# SpBzz1-D2 = biological target: SpBzz1-D2
# Procedure, shortened: as §1
# SpCyk3 = biological target: SpCyk3
# Procedure, shortened: as §1
# SpHof1 = biological target: SpHof1
# Procedure, shortened: as §1
# SpHof1-2 = biological target: SpHof1-2
# Procedure, shortened: as §1
# SpHof1-3 = biological target: SpHof1-3
# Procedure, shortened: as §1
# SpHse1 = biological target: SpHse1
# Procedure, shortened: as §1
# SpLsb1 = biological target: SpLsb1
# Procedure, shortened: as §1
# SpLsb4 = biological target: SpLsb4
# Procedure, shortened: as §1
# SpMyo1 = biological target: SpMyo1
# Procedure, shortened: as §1
# SpNbp2 = biological target: SpNbp2
# Procedure, shortened: as §1
# SpPex13 = biological target: SpPex13
# Procedure, shortened: as §1
# SpRvs167 = biological target: SpRvs167
# Procedure, shortened: as §1
# SpSla1-D1-D2 = biological target: SpSla1-D1-D2
# Procedure, shortened: as §1
# SpSla1-D3 = biological target: SpSla1-D3
# Procedure, shortened: as §1
binder,measurement,setting,value
VPKEPAPAPPPEPDM,SPOT peptide array binding signal intensity,AgAbp1,≤ 0
same,SPOT peptide array binding signal intensity,AgBbc1,0.5
same,SPOT peptide array binding signal intensity,AgBem1-D1,≤ 0
same,SPOT peptide array binding signal intensity,AgBzz1-D1,≤ 0
same,SPOT peptide array binding signal intensity,AgBzz1-D2,7
same,SPOT peptide array binding signal intensity,AgCyk3,≤ 0
same,SPOT peptide array binding signal intensity,AgFus1,4.75
same,SPOT peptide array binding signal intensity,AgHof1,3.88
same,SPOT peptide array binding signal intensity,AgHse1,8
same,SPOT peptide array binding signal intensity,AgLsb1,≤ 0
same,SPOT peptide array binding signal intensity,AgLsb4,≤ 0
same,SPOT peptide array binding signal intensity,AgMyo5,520
same,SPOT peptide array binding signal intensity,AgNbp2,12
same,SPOT peptide array binding signal intensity,AgRvs167,0.167
same,SPOT peptide array binding signal intensity,AgSho1,3.75
same,SPOT peptide array binding signal intensity,AgSla1-D1-D2,≤ 0
same,SPOT peptide array binding signal intensity,AgSla1-D3,0.75
same,SPOT peptide array binding signal intensity,CaAbp1-D1,≤ 0
same,SPOT peptide array binding signal intensity,CaAbp1-D2,≤ 0
same,SPOT peptide array binding signal intensity,CaBbc1,≤ 0
same,SPOT peptide array binding signal intensity,CaBem1-D1,1.5
same,SPOT peptide array binding signal intensity,CaBzz1-D1,42.8
same,SPOT peptide array binding signal intensity,CaBzz1-D2,2.75
same,SPOT peptide array binding signal intensity,CaCyk3,≤ 0
same,SPOT peptide array binding signal intensity,CaFus1,39
same,SPOT peptide array binding signal intensity,CaHof1,≤ 0
same,SPOT peptide array binding signal intensity,CaHse1,2.12
same,SPOT peptide array binding signal intensity,CaLsb1,≤ 0
same,SPOT peptide array binding signal intensity,CaLsb4,≤ 0
same,SPOT peptide array binding signal intensity,CaMyo5,180
same,SPOT peptide array binding signal intensity,CaNbp2,37
same,SPOT peptide array binding signal intensity,CaRvs167,≤ 0
same,SPOT peptide array binding signal intensity,CaRvs167-3,3.25
same,SPOT peptide array binding signal intensity,CaSho1,3.5
same,SPOT peptide array binding signal intensity,CaSla1-D1-D2,9
same,SPOT peptide array binding signal intensity,CaSla1-D3,≤ 0
same,SPOT peptide array binding signal intensity,ScAbp1,≤ 0
same,SPOT peptide array binding signal intensity,ScBbc1,≤ 0
same,SPOT peptide array binding signal intensity,ScBem1-D1,≤ 0
same,SPOT peptide array binding signal intensity,ScBzz1-D1,≤ 0
same,SPOT peptide array binding signal intensity,ScBzz1-D2,21
same,SPOT peptide array binding signal intensity,ScCyk3,≤ 0
same,SPOT peptide array binding signal intensity,ScFus1,≤ 0
same,SPOT peptide array binding signal intensity,ScHof1,≤ 0
same,SPOT peptide array binding signal intensity,ScHse1,7.25
same,SPOT peptide array binding signal intensity,ScLsb1,≤ 0
same,SPOT peptide array binding signal intensity,ScLsb2,≤ 0
same,SPOT peptide array binding signal intensity,ScLsb3,≤ 0
same,SPOT peptide array binding signal intensity,ScLsb4,≤ 0
same,SPOT peptide array binding signal intensity,ScMyo3,1170
same,SPOT peptide array binding signal intensity,ScMyo5,779
same,SPOT peptide array binding signal intensity,ScNbp2,10.5
same,SPOT peptide array binding signal intensity,ScPex13,≤ 0
same,SPOT peptide array binding signal intensity,ScRvs167,≤ 0
same,SPOT peptide array binding signal intensity,ScSho1,≤ 0
same,SPOT peptide array binding signal intensity,ScSla1-D1-D2,3.5
same,SPOT peptide array binding signal intensity,ScSla1-D3,6.5
same,SPOT peptide array binding signal intensity,SpAbp1-D1,≤ 0
same,SPOT peptide array binding signal intensity,SpBbc1,1.12
same,SPOT peptide array binding signal intensity,SpBzz1-D1,≤ 0
same,SPOT peptide array binding signal intensity,SpBzz1-D2,0.25
same,SPOT peptide array binding signal intensity,SpCyk3,≤ 0
same,SPOT peptide array binding signal intensity,SpHof1,≤ 0
same,SPOT peptide array binding signal intensity,SpHof1-2,6.38
same,SPOT peptide array binding signal intensity,SpHof1-3,20.2
same,SPOT peptide array binding signal intensity,SpHse1,1.5
same,SPOT peptide array binding signal intensity,SpLsb1,≤ 0
same,SPOT peptide array binding signal intensity,SpLsb4,≤ 0
same,SPOT peptide array binding signal intensity,SpMyo1,670
same,SPOT peptide array binding signal intensity,SpNbp2,21
same,SPOT peptide array binding signal intensity,SpPex13,≤ 0
same,SPOT peptide array binding signal intensity,SpRvs167,≤ 0
same,SPOT peptide array binding signal intensity,SpSla1-D1-D2,8
same,SPOT peptide array binding signal intensity,SpSla1-D3,8.5
